# Rows were chosen to be rich in hits. Some 4.8% of all compounds tested hit in one or more screens of this group.
# hgDAF-12 ag: H. glycines DAF-12 receptor agonists, primary screen, cell-based, luminescence, HEK293, GAL4 fusion, UAS-luciferase; Nuclear hormone receptor DAF-12 (Heterodera glycines), GAL4 fusion; HEK293 GAL4-hgDAF12 UAS-luciferase reporter, agonist luminescence; normalized to butyrate control; activation, % at 6.8 µM; hit rate 1.8% among 370,000;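 active = activation above a cutoff set at the mean of all screened compounds plus 3 SD, cut at about 10% in these data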;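 also: 0% = DMSO wells and 100% = sodium butyrate wells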
# hcDAF12 agonist: H. contortus DAF-12 nuclear receptor activators, primary screen, cell-based, luminescence, HEK293, lit1-tk-luc reporter | HEK293 hcDAF-12 lit1-tk-luc reporter; 0% DMSO, 100% Δ7-dafachronic acid | activation, % at 6.8 µM | hit rate 1.4% among 370,000 | AID 652067, 2013;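 active = activation above the mean of all tested compounds plus 3 SD, cut at about 5.5% in these data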;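 also: 100% = response to 3 µM Δ7-dafachronic acid high control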
# SMARCA2 act: SMARCA2 (BRM) function activators, primary screen, cell-based, luminescence, high throughput. MG213 cells, MMTV-luciferase reporter, dexamethasone, overnight. activation, % at 9.1 µM. hit rate 1% among 370,000. AID 652017, 2013; in the data active = activation above about 7.8%;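 also: 0% = vehicle wells and 100% = reference activator wells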
# DAX1 inh-1: DAX1 (NR0B1) inhibitors, primary screen, cell-based, HEK293, Gal4-DAX1, luciferase luminescence; Nuclear receptor subfamily 0 group B member 1 (Homo sapiens), P51843; HEK293 Gal4-DAX1 luciferase reporter; inhibition, % at 6.75 µM; hit rate 0.99% among 340,000;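 active = inhibition above the mean over all tested compounds plus 3 SD, cut at about 4.2% in these data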;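 also: 0% = DAX1-transfected cells with DMSO and 100% = empty-vector control cells with DMSO; inhibition shows as a rise in luminescence from relieved DAX1 repression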
# DAX1 inh-2: DAX1 (NR0B1) inhibitors on StAR promoter, primary screen, cell-based, luminescence, SF-1 (NR5A1), full-length DAX-1 | HEK293T StAR-luciferase reporter, SF-1/DAX-1 repression relief | inhibition, % at 6.8 µM | hit rate 1.1% among 370,000 | AID 652010, 2013;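 active = inhibition above the mean over all tested compounds plus 3 SD, cut at about 3.6% in these data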;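 also: 0% = DAX-1 cells with DMSO and 100% = cells lacking DAX-1 with DMSO; higher inhibition means more luminescence from relief of DAX-1 repression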
# ssDAF12 agonist: S. stercoralis DAF-12 nuclear receptor activators, primary screen, cell-based, luminescence, HEK293, GRIP1 co-expression, lit1-tk-luc | Nuclear hormone receptor DAF-12 (Strongyloides stercoralis) | HEK293 ssDAF-12/GRIP1 lit1-tk-luc reporter; % of 3 µM dafachronic acid response | activation, % at 6.8 µM | hit rate 1% among 370,000;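 active = activation above the mean over all tested compounds plus 3 SD, cut at about 0.9% in these data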;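 also: 0% = DMSO-only wells and 100% = 3 µM delta7-dafachronic acid wells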
# SMARCA2 conf: SMARCA2 (BRM) function activators, confirmation, cell-based, luminescence, triplicate | hit rate 30% among 3,500 | MG213 cells, MMTV-luciferase with dexamethasone, overnight; MG213 cells expressing E1A, Rb sequestered; DMSO wells 0%, reference activator 100% | activation, % at 9.1 µM | shares compounds with SMARCA2 act;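 active = activation above its plate's cutoff, the mean activation of tested wells plus 3 SD, cut at about 7.9% in these data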
# GAL4-VP16 Luc: GAL4-VP16 luciferase reporter activation, counter-screen for SMARCA2 (BRM) activator project, cell-based, pG5luc, luminescence, high throughput | shares compounds with SMARCA2 act | HEK293 GAL4-VP16 pG5luc reporter; scaled: DMSO wells 0%, SAHA wells 100% | activation, % at 9.1 µM | hit rate 41% among 3,500 | AID 686939, 2013;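 active = activation above the solvent-only control well mean plus 3 SD, averaged across control plates, cut at about 5.2% in these data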
# LXRb hcDAF ctr: LXR agonists, Gal4 luciferase reporter, confirmation, counter-screen for hcDAF-12 agonist project, cell-based, luminescence, HEK293, H. contortus campaign; shares compounds with hcDAF12 agonist; HEK293 Gal4-LXR tk-luc reporter, 24 h; normalized: DMSO 0%, positive control 100%; activation, % at 6.8 µM; 3,400 tested, under 10 active;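 active = mean percent activation of the reporter above a cutoff set as the average over tested compounds plus their standard deviation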
# Target sequence (P55055 whole entry, looked up, the tested form may be a part): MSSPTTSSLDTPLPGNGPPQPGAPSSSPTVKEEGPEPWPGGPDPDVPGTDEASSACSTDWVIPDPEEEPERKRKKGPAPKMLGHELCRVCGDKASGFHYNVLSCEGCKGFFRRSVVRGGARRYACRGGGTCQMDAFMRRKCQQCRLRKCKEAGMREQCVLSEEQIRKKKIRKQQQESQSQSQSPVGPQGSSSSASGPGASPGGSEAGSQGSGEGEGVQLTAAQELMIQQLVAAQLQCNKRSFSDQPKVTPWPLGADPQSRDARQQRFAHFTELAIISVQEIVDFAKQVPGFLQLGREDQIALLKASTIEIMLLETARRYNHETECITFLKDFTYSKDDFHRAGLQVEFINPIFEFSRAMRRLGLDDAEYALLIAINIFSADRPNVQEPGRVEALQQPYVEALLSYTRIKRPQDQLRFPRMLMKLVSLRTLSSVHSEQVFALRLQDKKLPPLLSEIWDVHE
# hcDAF12 conf: H. contortus DAF-12 receptor agonists, confirmation, cell-based, luminescence, HEK293, lit1-tk-luc, triplicate | shares compounds with hcDAF12 agonist | HEK293 hcDAF-12 lit1-tk-luc reporter; % of Δ7-dafachronic acid response | activation, % at 6.8 µM | hit rate 61% among 3,400 | AID 743032, 2013;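 active = mean activation across triplicate tests above the threshold derived from the earlier primary screen, cut at about 5.5% in these data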;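 also: 0% = DMSO only wells and 100% = 3 µM Δ7-dafachronic acid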
# Numbers without * were called inactive; / = no result shown.
SMILES,hgDAF-12 ag,hcDAF12 agonist,SMARCA2 act,DAX1 inh-1,DAX1 inh-2,ssDAF12 agonist,SMARCA2 conf,GAL4-VP16 Luc,LXRb hcDAF ctr,hcDAF12 conf
Cc1ccccc1C(=O)NC1CCCCN(Cc2ccc(Cl)cc2)C1=O (stereo unspecified),0,-3,-2,/,-1,-1,/,/,/,/
CC(C)Cc1cc(C(=O)Nc2ccc(Br)cc2)no1,4,2,0,2,2,0,/,/,/,/
COc1ccc(-c2ccc3c(n2)CCCN3Cc2ccccc2C(F)(F)F)cc1,8,2,8.2*,/,4.2*,-1,3,5.8*,/,/
Nc1cc2c3c(cccc3c1)C(=O)N(CCN1CCCC1)C2=O,-6,16*,20*,-1,-1,1.8*,30*,3,0,12*
NC(=S)Nc1nc2ccccc2s1,10,7.9*,16*,0,2,1,17*,5.5*,0,7.0*
CC(C)(C)SCCNC(=O)/C=C/c1ccccc1,2,0,8.1*,/,1,-1,6,5,/,/
CN(Cc1cn(CC2CCCCC2)nn1)S(=O)(=O)c1ccccc1Br,-1,-3,-3,/,1,-1,/,/,/,/
O=C(Nc1nc2c(F)cc(F)cc2s1)c1ccccn1,13*,7.0*,11*,-2,2,1,-14,20*,1,4
Cc1ccc(C(=O)COC(=O)c2cccs2)cc1,9,7.0*,2,2,4.5*,1,/,/,1,5
Cc1ccc(-c2nc(NCCN(C)C)c3ccccc3n2)cc1,5,14*,13*,3,2,0,15*,2,0,8.7*
CCOC(=O)c1sc2nc(N3CCOCC3)c3c(c2c1N)CC(C(C)C)OC3 (stereo unspecified),-2,0,7,1,0,-1,/,/,/,/
COc1ccc(-c2cc(-c3cc(C)ccc3O)[nH]n2)cc1,8,7.6*,16*,3,2,1.2*,17*,5.8*,0,3
CCN1CCN(CCCN(Cc2ccco2)C(=S)Nc2ccc(Cl)c(C)c2)CC1,-4,-1,0,-1,1,-1,/,/,/,/
Cc1nn(-c2cccc(C(F)(F)F)c2)c(Cl)c1/C=N/Nc1cccc(C(=O)O)c1,13*,10*,12*,-2,3.7*,0,10*,16*,1,9.5*
Cc1cc(OCC(=O)OCC(=O)NC2CCCCCC2)ccc1Cl,-1,0,-2,0,1,-1,/,/,/,/
O=C(Cc1ccccc1Cl)NCCN1C(=O)C2C3C=CC(C3)C2C1=O (stereo unspecified),-1,-2,-3,/,0,-1,/,/,/,/
C#CCN(Cc1cccc(F)c1)C(=O)c1nnc2c3cc(F)ccc3n(S(=O)(=O)c3ccc(OC)cc3)c2n1,0,1,-3,/,1,0,/,/,/,/
O=C(NCc1ccccc1)c1ccc2c(=O)n3c(nc2c1)CCCCC3,2,-1,3,0,0,-1,/,/,/,/
O=C(CNC(=O)c1ccccc1)OCc1nc2ccccc2s1,8,7.5*,14*,1,0,1.0*,5,6.3*,0,6.4*
O=C1c2cccc3cc([N+](=O)[O-])cc(c23)C(=O)N1CCN1CCCC1,-1,44*,64*,2,-2,7.1*,-2,6.5*,2,17*
O=C(Nc1nc2ccccc2s1)C1CCCO1 (stereo unspecified),9,7.5*,11*,0,2,1,11*,9.8*,1,6.7*
Cn1c(SCC(=O)Nc2nccs2)nnc1-c1ccncc1,0,0,-2,-1,0,-1,/,/,/,/
Cc1ccc2c(c1)N(CCCC(=O)NCc1cccs1)C(=O)CO2,1,-3,-2,/,0,-2,/,/,/,/
CCOc1ccc(C(=O)c2ccc(OCC)c(N)c2)cc1N,7,2,8.6*,0,0,-1,6,6.5*,/,/
O=C(C(=O)N1CCC(CNS(=O)(=O)c2ccc(F)cc2)CC1)c1cccs1,0,2,-3,/,-1,0,/,/,/,/
SMILES,hgDAF-12 ag,hcDAF12 agonist,SMARCA2 act,DAX1 inh-1,DAX1 inh-2,ssDAF12 agonist,SMARCA2 conf,GAL4-VP16 Luc,LXRb hcDAF ctr,hcDAF12 conf
CCOC(=O)C1=C(C(=O)OCC)C2N(Cc3ccc(Br)cc3)c3ccccc3[C@@]23C[C@@H](C(=O)OC)N(S(=O)(=O)c2cccs2)C3=N1 (stereo partly specified),0,-2,-6,/,-1,-1,/,/,/,/
CNc1cncc(-c2c(OC)cccc2OC)n1,0,0,-5,/,0,-1,/,/,/,/
C/C(C=NNC(=O)CSc1nnc(-c2ccc(Cl)cc2)n1-c1ccc(C)cc1)=C\c1ccccc1,-3,3,1,/,1,-1,/,/,/,/
Fc1ccc(-c2cc(-c3nnc4sc(-c5cccs5)nn34)[nH]n2)cc1,-1,-2,1,/,-2,-2,/,/,/,/
CCOC(=O)C1CCN(C(=O)c2ccc(C)o2)CC1,1,2,-1,2,0,-1,/,/,/,/
c1ccc(N=Nc2ccc3cccccc2-3)cc1,6,9.1*,9.6*,2,0,1.8*,14*,13*,1,10*
Cc1nc(C(=O)NNC(=O)c2ccc(Cl)cc2)c(C(F)(F)F)o1,1,0,-5,0,-1,-1,/,/,/,/

# Bioassay records from PubChem BioAssay.
